Assay results reported in the supplement of paper PMC8728848.
About 410 targets per protein were measured; listed, in parts, are those with the strongest signals and a random draw of the rest.

Assays:
Experiment in all cases: glycan array binding signal (z-score within array); higher = stronger binding
Details in all cases: glycan notation: IUPAC condensed, linker removed
Fuc(a1-2)Gal(b1-4)GlcNAc = biological target: Fuc(a1-2)Gal(b1-4)GlcNAc
Method in brief: (§1)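 Columns mapping to the same glycan were averaged after glycan names were converted to IUPAC-condensed notation. The data come from 3228 arrays in the Consortium for Functional Glycomics database, limited to those with an available protein sequence. Binding is reported as a within-array Z-score averaged across arrays of one protein sequence and across linkers.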

[1] = biological target: Fuc(a1-2)Gal(b1-4)GlcNAc(b1-2)Man(a1-3)[Fuc(a1-2)Gal(b1-4)GlcNAc(b1-2)Man(a1-6)]Man(b1-4)GlcNAc(b1-4)[Fuc(a1-6)]GlcNAc
Method in brief: as §1

[2] = biological target: Fuc(a1-2)Gal6S(b1-3)GlcNAc
Method in brief: as §1

[3] = biological target: Fuc(a1-2)Gal6S(b1-3)GlcNAc6S
Method in brief: as §1

Fuc(a1-2)[Gal(a1-3)]Gal = biological target: Fuc(a1-2)[Gal(a1-3)]Gal
Method in brief: as §1

[4] = biological target: Fuc(a1-2)[Gal(a1-3)]Gal(b1-3)GlcNAc
Method in brief: as §1

[5] = biological target: Fuc(a1-2)[Gal(a1-3)]Gal(b1-3)GlcNAc(b1-2)Man(a1-3)[Fuc(a1-2)[Gal(a1-3)]Gal(b1-3)GlcNAc(b1-2)Man(a1-6)]Man(b1-4)GlcNAc(b1-4)[Fuc(a1-6)]GlcNAc
Method in brief: as §1

[6] = biological target: Fuc(a1-2)[Gal(a1-3)]Gal(b1-4)GlcNAc(b1-6)GalNAc
Method in brief: as §1

[7] = biological target: Fuc(a1-2)[GalNAc(a1-3)]Gal(b1-3)GlcNAc(b1-2)Man(a1-3)[Fuc(a1-2)[GalNAc(a1-3)]Gal(b1-3)GlcNAc(b1-2)Man(a1-6)]Man(b1-4)GlcNAc(b1-4)[Fuc(a1-6)]GlcNAc
Method in brief: as §1

[8] = biological target: Fuc(a1-2)[GalNAc(a1-4)]Gal(b1-4)GlcNAc
Method in brief: as §1

[9] = biological target: Fuc(a1-3)[Gal(b1-4)]GlcNAc
Method in brief: as §1

[10] = biological target: Fuc(a1-3)[Gal(b1-4)]GlcNAc(b1-6)GalNAc
Method in brief: as §1

Gal(a1-3)Gal(b1-3)GlcNAc = biological target: Gal(a1-3)Gal(b1-3)GlcNAc
Method in brief: as §1

[11] = biological target: Gal(a1-3)Gal(b1-3)GlcNAc(b1-2)Man
Method in brief: as §1

[12] = biological target: Gal(a1-3)Gal(b1-3)GlcNAc(b1-2)Man(a1-3)[Gal(a1-3)Gal(b1-3)GlcNAc(b1-2)Man(a1-6)]Man(b1-4)GlcNAc(b1-4)GlcNAc
Method in brief: as §1

[13] = biological target: Gal(a1-3)Gal(b1-3)GlcNAc(b1-3)GalNAc
Method in brief: as §1

[14] = biological target: Gal(a1-3)Gal(b1-4)GlcNAc(b1-2)Man(a1-3)[Gal(a1-3)Gal(b1-4)GlcNAc(b1-2)Man(a1-6)]Man(b1-4)GlcNAc(b1-4)GlcNAc
Method in brief: as §1

[15] = biological target: Gal(a1-3)Gal(b1-4)[Fuc(a1-3)]GlcNAc
Method in brief: as §1

Gal(a1-3)GalNAc = biological target: Gal(a1-3)GalNAc
Method in brief: as §1

[16] = biological target: Gal(a1-3)[Gal(a1-4)]Gal(b1-4)GlcNAc
Method in brief: as §1

Gal(b1-3)GalNAc(b1-3)Gal = biological target: Gal(b1-3)GalNAc(b1-3)Gal
Method in brief: as §1

[17] = biological target: Gal(b1-3)GlcNAc(b1-2)Man(a1-3)[Gal(b1-3)GlcNAc(b1-2)Man(a1-6)]Man(b1-4)GlcNAc(b1-4)[Fuc(a1-6)]GlcNAc
Method in brief: as §1

[18] = biological target: Gal(b1-3)GlcNAc(b1-3)Gal(b1-4)GlcNAc(b1-2)[Gal(b1-3)GlcNAc(b1-3)Gal(b1-4)GlcNAc(b1-6)]Man(a1-6)[Gal(b1-3)GlcNAc(b1-3)Gal(b1-4)GlcNAc(b1-2)Man(a1-3)]Man(b1-4)GlcNAc(b1-4)[Fuc(a1-6)]GlcNAc
Method in brief: as §1

Gal(b1-3)GlcNAc6S = biological target: Gal(b1-3)GlcNAc6S
Method in brief: as §1

[19] = biological target: Gal(b1-3)[Fuc(a1-4)]GlcNAc
Method in brief: as §1

[20] = biological target: Gal(b1-3)[Fuc(a1-4)]GlcNAc(b1-6)GalNAc
Method in brief: as §1

Gal(b1-4)GlcNAc(b1-2)Man = biological target: Gal(b1-4)GlcNAc(b1-2)Man
Method in brief: as §1

[21] = biological target: Gal(b1-4)GlcNAc(b1-2)[Gal(b1-4)GlcNAc(b1-4)]Man(a1-3)[GlcNAc(b1-4)][Gal(b1-4)GlcNAc(b1-2)[Gal(b1-4)GlcNAc(b1-6)]Man(a1-6)]Man(b1-4)GlcNAc(b1-4)GlcNAc
Method in brief: as §1

[22] = biological target: Gal(b1-4)GlcNAc(b1-3)Gal(b1-4)GlcNAc
Method in brief: as §1

[23] = biological target: Gal(b1-4)GlcNAc(b1-6)Gal(b1-4)GlcNAc
Method in brief: as §1

Gal3S(b1-4)Glc = biological target: Gal3S(b1-4)Glc
Method in brief: as §1

B1: FimA-N2 (Actinomyces oris) (protein)
chain: MHHHHHHSSGVDLGTENLYFQSNAWIYDVNVYPKNEAIDVDKTIQAQKLNGYGVGSLIKFPVESTAPTLDAKSFYKYFQLKDTLDERLSEVTATDVSLEGTPLQPTDYKVETKQQTVTVTFTAEGLKKIKAAPGKKVSAVFQGKVTKAGNGAITNRAQVISDTLYAEQPPTPETPPTDPENPPTSDEVISRWGDLSIKKVDTHQQGQTKA
glycan array binding signal (z-score) (Fuc(a1-2)Gal(b1-4)GlcNAc): 0.416 | glycan array binding signal (z-score) [1]: 2.43 | glycan array binding signal (z-score) [2]: 1.35 | glycan array binding signal (z-score) [3]: 3.98 | glycan array binding signal (z-score) (Fuc(a1-2)[Gal(a1-3)]Gal): 1.78 | glycan array binding signal (z-score) [4]: -0.75 | glycan array binding signal (z-score) [5]: -0.838 | glycan array binding signal (z-score) [6]: 2.61 | glycan array binding signal (z-score) [7]: -0.909 | glycan array binding signal (z-score) [8]: 0.482 | glycan array binding signal (z-score) [9]: -0.144 | glycan array binding signal (z-score) [10]: -0.225 | glycan array binding signal (z-score) (Gal(a1-3)Gal(b1-3)GlcNAc): 1.02 | glycan array binding signal (z-score) [11]: 2.25 | glycan array binding signal (z-score) [12]: 0.101 | glycan array binding signal (z-score) [13]: -0.826 | glycan array binding signal (z-score) [14]: -1.06 | glycan array binding signal (z-score) [15]: -1.47 | glycan array binding signal (z-score) (Gal(a1-3)GalNAc): -0.66 | glycan array binding signal (z-score) [16]: 2.77 | glycan array binding signal (z-score) (Gal(b1-3)GalNAc(b1-3)Gal): -0.678 | glycan array binding signal (z-score) [17]: 2.23 | glycan array binding signal (z-score) [18]: 3.71 | glycan array binding signal (z-score) (Gal(b1-3)GlcNAc6S): -0.106 | glycan array binding signal (z-score) [19]: 0.004 | glycan array binding signal (z-score) [20]: -0.651 | glycan array binding signal (z-score) (Gal(b1-4)GlcNAc(b1-2)Man): -0.413 | glycan array binding signal (z-score) [21]: -0.356 | glycan array binding signal (z-score) [22]: 1.55 | glycan array binding signal (z-score) [23]: -0.5 | glycan array binding signal (z-score) (Gal3S(b1-4)Glc): 0.216
